Assay outcomes from PubChem BioAssay.
VP16 counter: inhibits Gal4-VP16 luciferase reporter, ROR gamma counter-screen; Drosophila S2 Gal4-VP16 UAS-luciferase, luminescence, 20 h; Potency, µM (doses to about 53.6 µM), without a hit: at the highest dose activity, negative = inhibition, usual class: inhibitors; 310,000 compounds, 3.5% hits;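 note: Gal4-VP16 expression switched on by copper sulfate through the metallothionein promoter; nearly all actives have a fitted effect of over 50% in size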
PLK1 PBD block: PLK1 (human) polo-box domain binding inhibition | P53350 | Plk1 PBD binding of FITC phosphopeptide, fluorescence polarization | Potency, µM, for the others: max response, negative = inhibition, usual class: inhibitors | 360,000 compounds, 2.8% hits | AID 720504; note: series mostly up to about 57 µM; nearly all actives have a fitted effect of over 65% in size
RORg inh: blocks mouse ROR gamma transcriptional activity; Potency, µM (series often up to 53.6 µM), without a hit: top-dose activity change, negative = inhibition, usual class: inhibitors; 310,000 compounds, 5.4% hits; AID 2551; Drosophila S2 Gal4-RORgamma UAS-luciferase reporter, 20 h; P51450; note: nearly all actives have a fitted effect of over 60% in size
Target sequence (P51450 whole entry, looked up, the tested form may be a part): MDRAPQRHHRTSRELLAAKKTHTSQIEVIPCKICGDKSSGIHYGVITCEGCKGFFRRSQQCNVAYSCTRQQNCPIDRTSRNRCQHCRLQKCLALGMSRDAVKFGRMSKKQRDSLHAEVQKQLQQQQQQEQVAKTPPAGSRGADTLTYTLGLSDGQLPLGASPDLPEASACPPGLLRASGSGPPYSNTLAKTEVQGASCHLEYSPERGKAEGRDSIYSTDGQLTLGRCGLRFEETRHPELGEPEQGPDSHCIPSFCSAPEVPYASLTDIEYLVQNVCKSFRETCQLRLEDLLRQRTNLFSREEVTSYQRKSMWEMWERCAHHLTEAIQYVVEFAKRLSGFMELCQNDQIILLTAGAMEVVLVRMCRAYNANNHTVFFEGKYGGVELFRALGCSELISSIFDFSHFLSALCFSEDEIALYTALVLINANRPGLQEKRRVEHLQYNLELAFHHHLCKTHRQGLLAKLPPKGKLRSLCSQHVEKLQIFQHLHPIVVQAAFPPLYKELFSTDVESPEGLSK
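Drosophila S2 cells stably expressing Gal4-DBD/mouse RORγ fusion under metallothionein promoter plus UAS-luciferase; compound 1 h, then 700 uM CuSO4 induction for 20 h at ambient temperature; inhibition read as reduced luminescence.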
Sfp inh: blocks B. subtilis Sfp PPTase activity; Biochemical Sfp PPTase activity, qHTS; Potency, µM, without a hit: largest response in the series, negative = inhibition, hits mostly inhibitors; 310,000 compounds, 3.5% hits; AID 1490;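 note: the enzyme is Sfp with the accession as filed and its product quenches rhodamine fluorescence; 0% = enzyme reaction without inhibitor and -100% = no enzyme wells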
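After 15 min at room temperature with compound, 15 nM Sfp received 5 uM rhodamine-CoA plus 12.5 uM BHQ-2-ybbR (50 mM Hepes pH 7.6, 10 mM MgCl2). Rate came from the fluorescence difference over 30 min, ex 525/em 598 nm.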
ALDH1A1 inh: blocks purified human ALDH1A1 activity | Potency, µM (titrated, usually from 75.3 µM), without a hit: at the top dose activity, negative = inhibition, most hits filed as inhibitors | Purified ALDH1A1, NADH fluorescence, propionaldehyde substrate | AID 1030 | P00352 | 220,000 compounds, 7.3% hits; active = well fitted inhibition curve with a large enough effect, not every such curve was filed as active; inconclusive = small, poorly fitted or top-dose-only effect, or another doubt; inactive = no such curve, though single readings can be large or run the other way;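 note: plate controls were no enzyme wells and a reference inhibitor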
Starred values were filed as active, the others as inactive; ? = inconclusive; / = no result shown; [ ] = another dose, or the depositor's remark. The list is not random: actives were taken first. Their share in the collection is about 12%. Unless noted, calls come from the whole dose curve; as a rule, active = well fitted curve in the direction sought with a large enough effect; inconclusive = small, poorly fitted or top-dose-only effect, or another doubt; inactive = no such curve, though single readings can be large; an effect the other way counts as inactive or inconclusive. Unless noted, % is set by controls: 0 for no effect and ±100 for the full control effect; potency is the fitted concentration of half-maximal effect.

SMILES	VP16 counter	PLK1 PBD block	RORg inh	Sfp inh	ALDH1A1 inh
C[C@@H](CSC(=N)N)C(N)=O	/	/	/	/	6.2%[13.5 µM]
C=CCOC(=O)N[C@H](/C(C(=O)OC)=C(\C)NCc1ccccc1)c1ccc2c(c1)OCO2	2.8%	/	-1.2%	-9.5%	1.2%
O=C(c1[nH]c(C(F)(F)F)nc1-c1ccccc1)N1CCc2ccccc2C1	/	3.5%	/	/	/
C#CCN[C@@H]1CCc2ccccc21	0.5%	/	11.2%	4.3%	/
COc1ccc(-c2nnc(SCc3nc4ccccc4c(=O)[nH]3)o2)cc1	6.3%	1.8%	-9.9%	14.4%	-0.8%
CCCC/C=C/C(NC(=O)c1ccc(C(F)(F)F)cc1)c1ccccc1 (stereo not given)	-18.4%	/	-27.2%	24.7%	-13.1%
CCOc1cc(S(=O)(=O)NCc2ccncc2)ccc1Cl	1.12µM*	-8.0%	2µM*	5.7%	1.3%
CC(C)(C)c1ccc(C(=O)Nc2cccc3c(=O)[nH][nH]c(=O)c23)cc1	3.55µM*	-22.8%	?	2.8%	1.2%
O=C(c1ccc(Br)s1)N1CCN(C/C=C/c2ccccc2)CC1	?	-8.8%	-1.6%	?	17.8µM*
CCC(c1nnnn1Cc1ccco1)N(CCc1ccccc1)Cc1cc2cc(C)ccc2[nH]c1=O (stereo not given)	5.4%	-3.4%	11.6%	17.8µM*	25.1µM*
CC(=O)c1c(C)[nH]c(C(=O)OCC(=O)NC(C)c2ccccc2)c1C (stereo not given)	/	-8.6%	/	/	/
Cc1ccc(C)c(N2CCN(C(=O)CCNC(=O)Cn3ccc4ccccc4c3=O)CC2)c1	-17.5%	-6.7%	-0.5%	13.4%	0.7%
CC(=O)Nc1sc(N/N=C/c2ccc(C)cc2)nc1-c1ccc(C)cc1	?	-7.9%	?	3.2%	/
C#CCCCO/N=C1/C[C@@H](O)[C@@H](O)[C@@H]2[C@@H]3C(=O)N(Cc4ccc5c(c4)OCO5)C(=O)[C@H]3CC[C@@H]12	-3.8%[10 µM]	/	2.0%[10 µM]	0.9%	-2.9%[13.5 µM]
Cc1cccc(C(=O)NNC(=O)/C=C/C(=O)O)c1	-9.6%	-1.0%	14.1µM*	-5.5%	?
CCOc1ccc2nc(NC(=O)c3ccccn3)sc2c1	2.82µM*	-5.3%	0.708µM*	23.1%	/
CN(C)/N=C/C=C1\CC/C(=C\c2ccc(Br)cc2)C1=O	2.3%	3.7%	15.6%	-7.6%	-4.3%
Cc1c(Cl)cccc1NC(=S)NN1CCOCC1	?	-2.2%	10µM*	16.0%	-1.9%
COc1cc(/C=N\NC(=O)CNC(=O)C2COc3ccccc3O2)ccc1O (stereo not given)	3.4%	-8.0%	3.1%	8.5%	6.2%
C/C(=N/NC(N)=S)c1ccccc1[N+](=O)[O-]	?	-4.9%	7.08µM*	22.4µM*	-2.2%
CC(C)(C)OC(=O)Nc1ccccc1-n1nnnc1C(C(=O)c1ccc(F)cc1)N1CCOCC1 (stereo not given)	/	-21.0%	/	/	/
Cc1ccccc1N(CC(=O)N/N=C/c1cc(C)n(-c2ccccc2C)c1C)S(C)(=O)=O	-2.9%	5.9%	-1.9%	14.8%	3.98µM*
CC(C)(CNC(=O)c1cccc(S(=O)(=O)N2CCCCC2)c1)N1CCOCC1	/	-5.4%	/	/	/
CCOc1ccc(CCN2C(=O)C(=O)N([C@@H](Cc3ccccc3)CN3CCC[C@H]3CN3C(=O)C(=O)NC[C@@H]3Cc3ccccc3)C[C@@H]2CC(C)C)cc1	/	-8.4%	/	/	/
Cc1c(C(=O)N/N=C/C(C)C)[nH]c2c([N+](=O)[O-])cccc12	-22.5%	-9.3%	2.24µM*	0.0%	?
SMILES	VP16 counter	PLK1 PBD block	RORg inh	Sfp inh	ALDH1A1 inh
CCN=C1NN=C(c2cc(C)n(Cc3ccco3)c2C)CS1	?	-10.3%	0.282µM*	-6.0%	?
COc1ccccc1NC(=O)Cn1c(CCC(=O)O)ccc1-c1ccccc1	-4.8%	-5.1%	-2.9%	17.9%	4.5%
COC(=O)c1ccccc1NC(=O)c1cccc(NC(=O)c2ccc(Br)o2)c1C	-15.7%	-6.9%	-2.1%	12.6%	10.8%
OC[C@@H]1CN(Cc2ccncc2)C[C@H](n2cnc3c(NC4CCCC4)ncnc32)O1	/	-3.3%	/	/	/
C=C(C)C1CC=C(C)CC1 (stereo not given)	-5.2%	/	17.4%[10 µM]	6.1%	/
Cn1cccc1C(C#N)(CC#N)c1cccc(F)c1C#N (stereo not given)	23.6%	-8.8%	-6.4%	25.1%	8.6%
O=[N+]([O-])c1cccc(/C=N/n2c(C3CCCCC3)n[nH]c2=S)c1	4.47µM*	-26.0%	3.98µM*	0.7%	-10.2%
CCCCC(=O)Nc1nc2ccc(C(=O)OC)cc2s1	?	-9.1%	8.91µM*	7.9%	-1.7%
O=C(NC1CCCC1)C1c2ccccc2OCC(=O)N1CCc1ccccc1 (stereo not given)	/	-3.9%	/	/	/
CCOc1ccc(C(C)=O)cc1N1C(=O)C2C(C1=O)C1C=CC2C12CC2 (stereo not given)	-9.9%	-3.8%	20.2%	7.4%	-13.9%
OC1(CN2CCOCC2)C2CN3CCN(C2)CC1(c1ccccc1)C3 (stereo not given)	-0.4%	21.2µM*	-56.1%	5.1%	5.2%
CCc1ccc(N2C(=O)C(Cl)=C(N3CCOCC3)C2=O)cc1	12.6µM*	-20.0%	30.0%	3.1%	?
CCSc1nnc(NC(=O)CSc2sc3c(O)cc(=O)[nH]c3c2C#N)s1	5.3%	11.9µM*	-2.5%	-28.6%	/
O=C(CSCc1cccc(F)c1)NCc1ccccc1	8.1%	-4.9%	5.6%	-12.0%	-11.5%
CC(CNS(=O)(=O)c1ccccc1)(c1ccccc1)N1CCOCC1 (stereo not given)	9.0%	1.7%	30.7%	22.0%	5.6%
Cn1c(O)c(C2=c3ccccc3=NC2=O)[nH]c1=S	-5.4%	-8.6%	?	-3.5%	5.3%
CC(=O)N1CCN(Cc2cc(=O)oc3cc(C)cc(C)c23)CC1	/	-19.7%	/	/	/
COc1ccc(NCC(=O)N2CCCC2)cc1Cl	8.3%	-8.5%	13.9%	0.1%	-13.2%
Cn1c(O)c(N=NC(=O)C2COc3ccccc3O2)c2ccccc21 (stereo not given)	-3.2%	26.7µM*	30.3%	-3.5%	/
CCOc1ccc(S(=O)(=O)NCc2cccs2)cc1C(C)C	/	-3.3%	/	/	/
CN1C(=O)CCS(=O)(=O)C1c1ccc(Cl)c(Cl)c1 (stereo not given)	/	-0.3%	/	/	/
O=C(NNC(=O)c1ccc(F)cc1)c1ccncc1	-6.7%	-5.5%	1.6%	9.2%	/
COc1cccc(/C=N/NC(=O)CCn2cnc3ccccc32)c1	-11.1%	-5.7%	-29.4%	8.4%	/
COc1ccc(OC)c(S(=O)(=O)N2CCN(c3ncccn3)CC2)c1	-2.1%	?	-6.0%	-3.9%	/
CCOc1ccc(CC(=O)NNC(=S)Nc2ccccc2)cc1Br	-18.0%	?	-22.1%	9.9%	31.6µM*
C=CCc1c(C)nc(C)nc1N/N=C/c1ccccc1	1.58µM*	-1.5%	10µM*	-10.6%	12.6%
CCC(c1nnnn1CCc1ccccc1)N(Cc1ccco1)Cc1cc2c(C)ccc(C)c2[nH]c1=O (stereo not given)	-26.1%	-7.4%	2.9%	-13.8%	22.4µM*
C=CCSc1nnc(NC(=O)C23CC4CC(CC(NC(C)=O)(C4)C2)C3)s1	12.6µM*	0.2%	1.5%	5.8%	/
